Assay [1] in a line: Nuclear factor erythroid 2-related factor 2/antioxidant responsive element (Nrf2/ARE) small molecule agonists: qHTS cell viability counter screen in human keratinocytes (AID 1919968; active = well fitted curve in the direction sought with a large enough effect in the repeat runs; an effect the other way counts as inactive or inconclusive; note: nearly all actives have a fitted effect of over 55% in size). A digest of the protocol: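 Parallel cytotoxicity read: KeratinoSens HaCaT cells, compound treatment 23 h, viability by CellTiter-Fluor fluorescence 1 h post-reagent.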
On the technique in general: Quantitative high-throughput screening tests each substance at several concentrations.

Assay [2] can be described thus: Nuclear factor erythroid 2-related factor 2/antioxidant responsive element (Nrf2/ARE) small molecule agonists: luciferase reporter gene qHTS assay in human keratinocytes (AID 1919969). Note: nearly all actives have a fitted effect of over 35% in size. Note: potency is the fitted concentration of half-maximal effect. Background: In a reporter assay the amount or activity of a reporter protein is the signal.
For assay [3], the target named is Gonadotropin-releasing hormone receptor (Homo sapiens) (UniProt P30968). Kind of assay: Human gonadotropin-releasing hormone receptor (GnRHR) small molecule agonists, calcium flux assay in GnRHR-HEK293 cells (AID 1920063). Note: nearly all actives have a fitted effect of over 35% in size. The procedure, abridged:
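Calcium flux, agonist mode, human GnRHR stably integrated in HEK293; dye 1 h at 37 C before compound; Ex/Em=480/540 kinetic read, 3 min; 15 concentrations, triplicate.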

Assay [4] addresses KiSS-1 receptor (Homo sapiens) (UniProt Q969F8). Kind of assay: Human kisspeptin (KISS1R) small molecule agonists, calcium flux assay in KISS1R-HEK293 cells (AID 1920064; active = well fitted curve in the direction sought with a large enough effect in the repeat runs; an effect the other way counts as inactive or inconclusive). The procedure, abridged:
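Triplicate 15-concentration series were applied to dye-loaded human KISS1R HEK293 cells, and agonist-evoked calcium fluorescence was captured for 3 min.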
On the technique in general: A change in cytosolic calcium serves as a functional read-out for many receptors and channels.

Assay [5] in a line: G protein-coupled receptor (GPCR) small molecule agonists, calcium flux assay: HEK293 wild type cell line counter screen (AID 1920065). A digest of the protocol: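 Non-specific calcium responders were flagged by adding DMSO-dissolved compounds to dye-loaded cells and reading 480/540 nm fluorescence each second for 3 min; ATP served as positive control.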
Assay [6] can be described thus: p53 small molecule agonists, cell-based qHTS assay with human liver microsomes (AID 1963577).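 Note: p53 response element beta-lactamase reporter cells with liver microsomes plus NADPH.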 The procedure, abridged:
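Compounds act here after metabolic activation: human liver microsomes and NADPH, both at 0.5 mg/mL final, were co-added to p53RE-bla cells. Incubation ran 16 h at 37 C, followed by LiveBLAzer detection.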

Assay [7] can be described thus: p53 small molecule agonists, cell-based qHTS assay with rat liver microsomes (AID 1963578). The procedure, abridged: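 Read-out is beta-lactamase reporter fluorescence (LiveBLAzer, 2 h, room temperature, dark) in p53RE-bla cells treated 16 h at 37 C with compound, rat liver microsomes and NADPH, both 0.5 mg/mL final.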
Assay [8] in a line: p53 small molecule agonists, cell-based qHTS assay with rat liver microsomes: qHTS cell viability counter screen (AID 1963580). Note: nearly all actives have a fitted effect of over 45% in size. A digest of the protocol: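 Counter screen for cytotoxicity under metabolic activation: rat liver microsomes and NADPH, 0.5 mg/mL final each, added with compounds to p53RE-bla HCT-116 cells; 16 h at 37 C, then ATP luminescence read.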
For assay [9], the target named is 5-hydroxytryptamine receptor 2A (Homo sapiens) (UniProt P28223). In words: 5-hydroxytryptamine receptor 2A (HTR2A) small molecule antagonists, cell-based qHTS assay (AID 1963586). Note: nearly all actives have a fitted effect of over 45% in size. Note: potency is the fitted concentration of half-maximal effect. The procedure, abridged: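 CHO cells stably expressing human HTR2A were plated for 18 h at 37 C, then loaded with calcium dye for 1 h. Compounds were preincubated 5 min at room temperature before DOI (4 nM solution) was added. Kinetic fluorescence was read for 3 min.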

The target is the same in assay [10]. In words: 5-hydroxytryptamine receptor 2A (HTR2A) small molecule agonists, cell-based qHTS assay (AID 1963587). Note: nearly all actives have a fitted effect of over 30% in size. A digest of the protocol: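 HTR2A-CHO cells, plated 18 h at 37 C/5% CO2, dye-loaded 1 h at 37 C; compounds in DMSO added by pin tool (agonist mode). Intracellular calcium flux read as kinetic fluorescence on FDSS over 2 min at 1 s intervals.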
The target in assay [11] is Muscarinic acetylcholine receptor M1 (Homo sapiens) (UniProt P11229). Kind of assay: Cholinergic receptor muscarinic 1 (CHRM1) small molecule antagonists, cell-based qHTS assay (AID 1963588). Note: nearly all actives have a fitted effect of over 40% in size. A digest of the protocol:
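Compounds were tested at 15 concentrations in three independent runs. Dye-loaded CHRM1-CHO cells were exposed 5 min at room temperature before stimulation by acetylcholine added at 50nM. Intracellular calcium was read kinetically on FDSS for 3 min.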

The target is the same in assay [12]. Kind of assay: Cholinergic receptor muscarinic 1 (CHRM1) small molecule agonists, cell-based qHTS assay (AID 1963589). Note: nearly all actives have a fitted effect of over 35% in size. A digest of the protocol:
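qHTS, 15-point titration, 3 independent runs: compounds pin-transferred onto dye-loaded CHRM1-CHO cells (human M1), calcium fluorescence followed every second to detect agonism.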

In assay [13] the target is Beta-2 adrenergic receptor (Homo sapiens) (UniProt P07550). Kind of assay: Adrenergic beta2 receptor (ADRB2) small molecule antagonists, cell-based qHTS assay (AID 1963592). Note: series mostly up to about 92 µM; nearly all actives have a fitted effect of over 50% in size. A digest of the protocol: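 Assay format: CHO-ADRB2 cells, 18-20hr seeding at 37C/5% CO2, then compound plus 1nM isoproterenol agonist mix for 0.5hr RT. Homogeneous time-resolved fluorescence cAMP detection after 1hr, expressed as 665/615 nm ratio.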

The target is the same in assay [14]. In words: Adrenergic beta2 receptor (ADRB2) small molecule agonists, cell-based qHTS assay (AID 1963593).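 Note: CHO cells stably overexpressing human ADRB2.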 A digest of the protocol: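 CHO cells stably over-expressing ADRB2 were plated overnight at 37C, then dosed with compounds plus a stimulation mix containing 100uM IBMX and 25uM Ro-20-1724 for 0.5hr at room temperature. cAMP was measured by HTRF competition, 1hr.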

Assay [15] deals with D(2) dopamine receptor (Homo sapiens) (UniProt P14416). In words: Dopamine D2 receptor (DRD2) small molecule agonists, cell-based qHTS assay (AID 1963594). Note: nearly all actives have a fitted effect of over 35% in size. The procedure, abridged: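 HEK293 cells stably expressing DRD2 were cultured 24 h at 37 C, then given Ro20-1724 (0.1 mM final) and compounds for 10 min at room temperature. NKH477 (200nM) was then added for 30 min. cAMP was read by HTRF.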

For assay [16] the target is unchanged. In words: Dopamine D2 receptor (DRD2) small molecule antagonists, cell-based qHTS assay (AID 1963595; active = well fitted inhibition curve with a large enough effect in the signal ratio in the repeat runs, with a control signal flat; the % refers to the signal ratio; note: potency is the fitted concentration of half-maximal effect). A digest of the protocol: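 Stable D2 receptor HEK293 line, 24 h after seeding. Compound preincubated 10 min, then quinpirole (12 nM) with forskolin analogue NKH477 (200 nM), 30 min, room temperature. Detection by time-resolved FRET of cAMP.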
Assay [17] is described as follows: p53 small molecule agonists, cell-based qHTS assay: qHTS cell viability counter screen (AID 1963581). Note: nearly all actives have a fitted effect of over 45% in size. The procedure, abridged: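 Multiplexed with the reporter read, a CellTiter-Glo step (30 min, room temperature) gauges ATP-based viability of HCT-116 p53RE-bla cells after 16 h compound incubation at 37 C.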
Assay [18] can be described thus: p53 small molecule agonists, cell-based qHTS assay (AID 1963582; active = well fitted activation curve with a large enough effect in the signal ratio in the repeat runs, not every such curve was filed as active; the % refers to the signal ratio). The procedure, abridged: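 Beta-lactamase reporter cells (p53RE-bla) treated with compounds for 16 h at 37 C; FRET substrate, 2 h, room temperature; fluorescence intensity.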
A short description of assay [19]: cAMP Responsive Elements (CRE) small molecule agonists, cell-based qHTS assay (AID 1963590). The procedure, abridged:
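Quantitative HTS for CRE agonists: HEK 293T CRE-bla cells, overnight plating, 3 h compound incubation at 37 C/5% CO2, then 2 h room-temperature LiveBLAzer B/G FRET substrate loading.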

Assay [20] is described as follows: cAMP Responsive Elements (CRE) small molecule antagonists, cell-based qHTS assay (AID 1963591; active = well fitted inhibition curve with a large enough effect in the signal ratio in the repeat runs, not every such curve was filed as active; the % refers to the signal ratio). The procedure, abridged: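 Fluorescence intensity from cleaved LiveBLAzer B/G substrate (2 h, room temperature) quantified CRE-bla activity in HEK 293T cells exposed 3 h to compound with 0.25 uM final NKH477.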

A number with no mark means an inactive call. Results filed as inconclusive are left out. Activity calls are given as the source filed them. Unless noted, calls come from the whole dose curve.

Chain of D(2) dopamine receptor (Homo sapiens) (P14416 whole entry, looked up): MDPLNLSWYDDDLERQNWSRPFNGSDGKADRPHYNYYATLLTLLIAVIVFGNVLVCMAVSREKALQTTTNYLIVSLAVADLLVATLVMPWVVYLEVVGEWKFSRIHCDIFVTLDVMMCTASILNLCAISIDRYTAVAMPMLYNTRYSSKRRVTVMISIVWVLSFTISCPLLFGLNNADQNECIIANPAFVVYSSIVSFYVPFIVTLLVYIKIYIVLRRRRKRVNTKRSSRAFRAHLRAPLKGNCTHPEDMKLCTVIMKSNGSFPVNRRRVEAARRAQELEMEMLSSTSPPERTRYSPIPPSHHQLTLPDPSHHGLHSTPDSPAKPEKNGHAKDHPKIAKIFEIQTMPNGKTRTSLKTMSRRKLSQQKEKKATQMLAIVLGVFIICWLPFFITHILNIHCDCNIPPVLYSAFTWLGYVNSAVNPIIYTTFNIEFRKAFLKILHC
Chain of Gonadotropin-releasing hormone receptor (Homo sapiens) (P30968 whole entry, looked up): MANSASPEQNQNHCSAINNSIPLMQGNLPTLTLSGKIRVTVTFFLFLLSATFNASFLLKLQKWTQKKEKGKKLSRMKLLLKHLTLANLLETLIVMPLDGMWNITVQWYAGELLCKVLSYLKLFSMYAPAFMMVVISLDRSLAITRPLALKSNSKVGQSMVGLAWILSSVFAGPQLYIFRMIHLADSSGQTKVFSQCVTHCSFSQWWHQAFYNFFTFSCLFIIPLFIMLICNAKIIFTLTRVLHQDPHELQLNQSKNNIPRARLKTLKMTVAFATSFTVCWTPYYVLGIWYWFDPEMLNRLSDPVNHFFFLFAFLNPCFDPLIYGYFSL
Chain of KiSS-1 receptor (Homo sapiens) (Q969F8 whole entry, looked up): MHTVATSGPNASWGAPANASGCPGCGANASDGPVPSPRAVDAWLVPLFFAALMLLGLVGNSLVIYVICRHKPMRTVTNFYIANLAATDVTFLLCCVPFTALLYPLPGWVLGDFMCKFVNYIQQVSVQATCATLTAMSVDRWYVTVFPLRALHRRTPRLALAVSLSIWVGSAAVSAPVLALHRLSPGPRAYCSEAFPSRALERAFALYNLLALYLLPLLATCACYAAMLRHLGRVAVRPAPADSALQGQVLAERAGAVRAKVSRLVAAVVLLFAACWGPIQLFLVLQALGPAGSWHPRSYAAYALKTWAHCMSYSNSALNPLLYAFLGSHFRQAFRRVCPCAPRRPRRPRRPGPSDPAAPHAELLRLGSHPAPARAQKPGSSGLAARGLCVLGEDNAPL
Chain of 5-hydroxytryptamine receptor 2A (Homo sapiens) (P28223 whole entry, looked up): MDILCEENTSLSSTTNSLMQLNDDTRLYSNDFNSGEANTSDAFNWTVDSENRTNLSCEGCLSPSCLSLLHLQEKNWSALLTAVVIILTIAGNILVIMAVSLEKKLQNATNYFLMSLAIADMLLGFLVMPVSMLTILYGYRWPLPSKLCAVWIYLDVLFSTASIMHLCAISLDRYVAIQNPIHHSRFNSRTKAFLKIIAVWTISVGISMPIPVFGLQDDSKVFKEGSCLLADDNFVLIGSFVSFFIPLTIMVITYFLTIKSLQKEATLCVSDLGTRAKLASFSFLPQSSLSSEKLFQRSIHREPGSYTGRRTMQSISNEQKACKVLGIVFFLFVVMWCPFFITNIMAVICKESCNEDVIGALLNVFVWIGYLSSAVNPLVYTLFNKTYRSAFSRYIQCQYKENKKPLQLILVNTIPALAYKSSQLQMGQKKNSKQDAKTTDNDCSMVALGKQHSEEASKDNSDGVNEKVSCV
Chain of Muscarinic acetylcholine receptor M1 (Homo sapiens) (P11229 whole entry, looked up): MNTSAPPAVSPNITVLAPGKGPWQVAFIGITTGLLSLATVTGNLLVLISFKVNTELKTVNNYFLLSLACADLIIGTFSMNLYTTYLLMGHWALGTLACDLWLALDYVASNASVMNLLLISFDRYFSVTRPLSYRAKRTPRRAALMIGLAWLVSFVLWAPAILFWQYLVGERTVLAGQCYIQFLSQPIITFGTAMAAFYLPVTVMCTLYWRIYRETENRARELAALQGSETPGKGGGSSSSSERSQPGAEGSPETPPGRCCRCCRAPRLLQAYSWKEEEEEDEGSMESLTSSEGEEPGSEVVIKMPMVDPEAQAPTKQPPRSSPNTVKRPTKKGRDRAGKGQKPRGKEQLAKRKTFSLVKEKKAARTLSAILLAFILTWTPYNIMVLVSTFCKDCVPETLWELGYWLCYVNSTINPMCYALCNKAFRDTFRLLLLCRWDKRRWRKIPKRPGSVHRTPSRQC
Chain of Beta-2 adrenergic receptor (Homo sapiens) (P07550 whole entry, looked up): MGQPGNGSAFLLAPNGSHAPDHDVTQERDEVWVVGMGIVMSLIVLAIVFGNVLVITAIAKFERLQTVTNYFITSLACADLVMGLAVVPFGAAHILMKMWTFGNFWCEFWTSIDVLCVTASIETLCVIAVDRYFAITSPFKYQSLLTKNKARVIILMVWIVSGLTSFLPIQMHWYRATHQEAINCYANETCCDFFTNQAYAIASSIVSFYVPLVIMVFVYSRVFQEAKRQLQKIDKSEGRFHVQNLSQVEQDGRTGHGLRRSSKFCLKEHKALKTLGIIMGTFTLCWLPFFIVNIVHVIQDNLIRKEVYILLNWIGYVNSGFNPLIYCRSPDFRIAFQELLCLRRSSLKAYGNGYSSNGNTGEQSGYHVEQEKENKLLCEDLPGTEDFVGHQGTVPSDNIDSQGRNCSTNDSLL

`C/C=C\C/C=C/CCCCCCCCOC(C)=O`: the Potency result in assay [1], in assay [3], in assay [6], in assay [7], in [8] and in assay [9] was “inactive” each time. In addition, the Potency entry in [10], in [11], in [12], in assay [13], in assay [14] and in [15] was “inactive” in each case. For the same molecule, the Potency result in assay [16] is “inactive”. The Potency in assay [2] was 68.6 µM (active). For the same molecule, the outcome in assay [4] and in assay [5] was inactive.

As to `O=[N+]([O-])c1c(Cl)cc(Cl)cc1Cl`, the Potency entry in [1], in [2], in [3], in [6], in assay [8] and in assay [17] was “inactive” each time. Further, the Potency result in assay [18], in assay [9], in [10], in assay [11], in [12] and in assay [19] was “inactive” in each case. Further, the Potency entry in assay [20], in assay [13], in assay [15] and in [16] was “inactive” in each case. Besides, the outcome in [4] and in [5] was inactive.

Consider `O=S(=O)(Cl)c1c(Cl)cccc1Cl`, for which the Potency result in [1], in [2], in assay [3], in [6], in [7] and in assay [17] was “inactive” each time. The Potency result in assay [9], in assay [10], in assay [11], in assay [12], in [19] and in assay [20] was “inactive” throughout. In addition, the Potency entry in assay [13], in assay [15] and in assay [16] was “inactive” each time. Moreover, the result in [4] and in [5] was inactive.

Regarding `O=C(CCCN1CCC(O)(c2ccc(Br)cc2)CC1)c1ccc(F)cc1`, the Potency result in [1], in assay [2], in [3], in assay [6], in assay [7] and in assay [8] was “inactive” throughout. Also, the Potency entry in [18], in [12], in assay [19] and in [15] was “inactive” in each case. Besides, the result in [4] and in assay [5] was inactive. For the same molecule, in assay [16], the Potency was 0.188 µM (active).

In the case of `COc1cnc(NS(=O)(=O)c2ccc(N)cc2)nc1`, the Potency result in assay [1], in [2], in assay [3], in [6], in [7] and in [8] was “inactive” in each case. For the same molecule, the Potency result in assay [18], in assay [9], in [10], in [11], in assay [12] and in [19] was “inactive” each time. The Potency result in assay [20], in assay [13], in assay [14], in assay [15] and in assay [16] was “inactive” throughout. For the same molecule, the result in assay [4] and in assay [5] was inactive.

Turning to `CCCCCCn1c(=O)c2c(ncn2C)n(C)c1=O`, the Potency entry in [1], in assay [2], in [3], in [6], in [7] and in assay [17] was “inactive” throughout. The Potency result in assay [18], in assay [9], in assay [10], in assay [11], in assay [12] and in assay [19] was “inactive” each time. Besides, the Potency result in assay [20], in [15] and in assay [16] was “inactive” throughout. Besides, the result in assay [4] and in assay [5] was inactive.

As for `Cc1cc2c(s1)Nc1ccccc1N=C2N1CCN(C)CC1`, the Potency result in assay [1], in assay [2], in assay [3], in [6], in [7] and in assay [8] was “inactive” in each case. The Potency result in assay [18], in [19] and in [20] was “inactive” throughout. The result in assay [4] and in [5] was inactive.

Regarding `CN(C)CCCOC1(Cc2ccccc2)CCCCCC1`, the Potency entry in assay [1], in assay [2], in assay [3], in assay [6], in assay [7] and in [8] was “inactive” throughout. In addition, the Potency result in [10], in assay [11], in assay [12], in assay [19], in assay [20] and in [13] was “inactive” in each case. Besides, the Potency entry in assay [14], in assay [15] and in assay [16] was “inactive” in each case. Besides, the result in [4] and in [5] was inactive. Moreover, the Potency in [9] is 10.3 µM (active).

The record behind these values is PubChem BioAssay (Tox21).
